TDP1 cell noCPT: qHTS for Inhibitors of human tyrosyl-DNA phosphodiesterase 1 (TDP1): qHTS in cells in absence of CPT. DT40 Tdp1-/- hTDP1 cells, no CPT, ATP luminescence, 48 h. Potency, µM (series often up to 46.2 µM), usual class: inhibitors. hit rate 15% among 420,000. AID 686978, 2013; also: nearly all actives have a fitted effect of over 55% in size
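DT40 Tdp1-/-;hTDP1 cells, no CPT (DMSO vehicle only), 400 cells/well; compounds pin-transferred; ≥48 hr, 37 °C; CellTiter-Glo 30 min RT dark, luminescence read.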
ELG1 repair inh: qHTS screen for small molecules that inhibit ELG1-dependent DNA repair in human embryonic kidney (HEK293T) cells expressing luciferase-tagged ELG1; Potency, µM (titrated, usually from 46.1 µM), actives largely listed as inhibitors; HEK293T ELG1-luciferase reporter, luminescence, 16 h; DNA damage induced by 5-fluorouridine; AID 504467, 2011; hit rate 2.3% among 330,000; also: nearly all actives have a fitted effect of over 55% in size
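Overnight (16 hr) co-exposure of 2,000 cells/well to 5-fluorouridine and compound at 37 °C preceded detection. Luciferase was quantified via ONE-Glo luminescence; loss of signal denotes inhibition.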
HT1080 IDH1KD tx: qHTS for induction of synthetic lethality in tumor cells producing 2HG: qHTS for the HT-1080-IDH1KD cell line. HT-1080 IDH1 knockdown viability, ATP luminescence, 48 h. Potency, µM (highest dose often 46.1 µM), most hits filed as cytotoxic. hit rate 2% among 360,000. AID 686971, 2013
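Knockdown cells (IDH1KD HT-1080) received compounds 2 h after plating at 750 cells/well and were kept 48 h at 37 °C in 5% FBS RPMI. A CellTiter-Glo luminescence read gave % activity for curve fitting.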
DT40 TDP1 CPT: qHTS for Inhibitors of human tyrosyl-DNA phosphodiesterase 1 (TDP1): qHTS in cells in presence of CPT; chicken DT40 Tdp1-/-;hTDP1 cells + 20 nM CPT, ATP luminescence, 48 h; Potency, µM (titrated, usually from 46.2 µM), actives largely listed as inhibitors; hit rate 12% among 420,000; AID 686979, 2013; also: nearly all actives have a fitted effect of over 55% in size
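Cell growth measured by CellTiter-Glo luminescence after a minimum 48 h, 37 C compound exposure with 20 nM CPT in Tdp1-knockout DT40 cells stably expressing hTDP1, seeded 400/well; qHTS titration format.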
IL-1B inflam inh: qHTS for Inhibitors of Inflammasome Signaling: IL-1-beta AlphaLISA Primary Screen; AID 743279, 2014; hit rate 4.7% among 360,000; THP-1 LPS/ATP IL-1B secretion, AlphaLISA, 16 h; hits give low values; activity change, % at 57.5 µM; in the data active = activity change below about -50%; inconclusive = mostly about -30% to -49%
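THP-1 cells pretreated 1 hr with compounds (up to 57.5 uM final), then stimulated with LPS (250 ng/mL final) plus ATP (1.25 mM final); secreted IL-1B measured by AlphaLISA after 16 hr, decreased signal indicating inhibition.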
HT1080-NT tox: qHTS for induction of synthetic lethality in tumor cells producing 2HG: qHTS for the HT-1080-NT fibrosarcoma cell line. HT-1080-NT fibrosarcoma viability, CellTiter-Glo ATP luminescence, 48 h. Potency, µM (titrated, usually from 46.1 µM), actives largely listed as cytotoxic. hit rate 1.6% among 360,000. AID 686970, 2013;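 also: NT is the 2HG producing partner of a matched IDH1 knockdown line; nearly all actives have a fitted effect of over 55% in size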
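750 cells/well, RPMI + 5% FBS; 2 h settle, compound pin-transfer, 48 h at 37 degrees C. CellTiter-Glo 10 min RT, luminescence. Normalized to DMSO and media-only wells.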
Each line names hits and unclear results; the compound was inactive in the other large screens. Shown are actives, neighbours in structure and some others; about 19% of the full set was active somewhere. Unless noted, calls follow the shape of the dose curve; as a rule, active = well fitted curve in the direction sought with a large enough effect; inconclusive = small, poorly fitted or top-dose-only effect, or another doubt; inactive = no such curve, though single readings can be large; an effect the other way counts as inactive or inconclusive.

COc1cc(C)c(Cl)cc1S(=O)(=O)N1CCSC1	none
C=C(C)CSc1nc2sc3c(c2c(=O)n1-c1ccccc1)CCN(C)C3	TDP1 cell noCPT 29µM, HT1080 IDH1KD tx inconclusive, DT40 TDP1 CPT inconclusive
Cc1ccc(SCCC(=O)Nc2ccc(OCc3ccccc3)cc2)cc1	none
CC1(C)CC(Cc2ccccc2C(F)(F)F)N(C(=O)OC(C)(C)C)C1 (stereo unspecified)	TDP1 cell noCPT inconclusive, DT40 TDP1 CPT inconclusive (no result: ELG1 repair inh)
CC(C)Cc1ccc(-c2ccc3nccn3c2)cc1	TDP1 cell noCPT 18µM, HT1080 IDH1KD tx inconclusive, DT40 TDP1 CPT inconclusive, HT1080-NT tox inconclusive (no result: ELG1 repair inh)
CO[C@@H]1[C@@H](O[C@@H]2O[C@H](C)[C@@H](O[C@H]3C[C@@](C)(O)[C@@H](OC(=O)CC(C)C)[C@H](C)O3)[C@H](N(C)C)[C@H]2O)[C@@H](CC=O)C[C@@H](C)C(=O)/C=C/C2OC2C[C@@H](C)OC(=O)C[C@H]1OC(C)=O (stereo partly specified)	TDP1 cell noCPT 3.3µM, DT40 TDP1 CPT 3.8µM (no result: ELG1 repair inh, HT1080 IDH1KD tx, IL-1B inflam inh, HT1080-NT tox)
O=C(CCSc1ccc(Cl)cc1)c1cccs1	TDP1 cell noCPT 2.3µM, HT1080 IDH1KD tx inconclusive, DT40 TDP1 CPT 1.8µM, IL-1B inflam inh -106, HT1080-NT tox inconclusive
Cc1ccc(N(C(=O)c2snc(C(N)=O)c2N)C(C(=O)NCC2CCCO2)c2ccc(C)o2)c(C)c1 (stereo unspecified)	TDP1 cell noCPT 16µM, DT40 TDP1 CPT 18µM, IL-1B inflam inh inconclusive
Cc1ccc(Sc2c(C(=O)NCc3ccccc3C)[nH]c3ccccc23)cc1	DT40 TDP1 CPT inconclusive (no result: ELG1 repair inh, HT1080 IDH1KD tx, IL-1B inflam inh, HT1080-NT tox)
CN(C)CCNC(=S)Nc1ccc(-c2nc3ccccc3[nH]2)cc1	ELG1 repair inh inconclusive
CCCn1nnc(NC(=S)NC(=O)c2ccccc2OC)n1	TDP1 cell noCPT 18µM, DT40 TDP1 CPT inconclusive
COCCNC(=O)C(c1ccc(C)o1)N(C(=O)c1snc(C(N)=O)c1N)c1ccc(C)c(C)c1 (stereo unspecified)	ELG1 repair inh inconclusive
Cc1ccc(C)c(N=Nc2ccc(O)c3ncccc23)c1	TDP1 cell noCPT 2.1µM, ELG1 repair inh inconclusive, HT1080 IDH1KD tx inconclusive, DT40 TDP1 CPT 2.1µM, HT1080-NT tox inconclusive
COc1cc(CNc2ncnc3c2ncn3[C@H]2CN(Cc3ccc(Cl)cc3)C[C@@H](CO)O2)cc(OC)c1OC	TDP1 cell noCPT 16µM, DT40 TDP1 CPT 23µM (no result: ELG1 repair inh)
COc1cc(Cl)c(CNC[C@H]2O[C@@H](n3cnc4c(N)ncnc43)[C@H](O)[C@@H]2O)c(Cl)c1O	ELG1 repair inh inconclusive
COc1ccc(CCC(=O)N2CCN(S(=O)(=O)c3cccc(Cl)c3)CC2)cc1	TDP1 cell noCPT inconclusive, DT40 TDP1 CPT inconclusive
Cc1cccc(Nc2nc(N)c([N+](=O)[O-])c(N3CCOCC3)n2)c1	TDP1 cell noCPT inconclusive, ELG1 repair inh inconclusive
COC(C)=O	none (no result: ELG1 repair inh, HT1080 IDH1KD tx, IL-1B inflam inh, HT1080-NT tox)
COc1ccc(-c2csc(NC(=O)c3ccc(OCC(=O)N4CCOCC4)c(OC)c3)n2)cc1	TDP1 cell noCPT 10µM, ELG1 repair inh 16µM, DT40 TDP1 CPT 7.3µM, IL-1B inflam inh -79
CCOc1ccc(CO/N=C/c2c(C)[nH]c(=O)[nH]c2=O)cc1	none
COc1ccc(Oc2ccc(/C=C/C(=O)c3ccc(O)cc3)cc2[N+](=O)[O-])cc1	TDP1 cell noCPT 14.6µM, ELG1 repair inh inconclusive, HT1080 IDH1KD tx inconclusive, DT40 TDP1 CPT inconclusive, IL-1B inflam inh -100.3, HT1080-NT tox 23.1µM
CN1C(=O)C(Cl)(Cl)C(=O)c2ccccc21	TDP1 cell noCPT 16.4µM, ELG1 repair inh inconclusive, HT1080 IDH1KD tx inconclusive, DT40 TDP1 CPT 14.6µM, IL-1B inflam inh -91.1, HT1080-NT tox 18.4µM
CSc1ccc(Cn2c(C)c(C(=O)NCc3cccc(Cl)c3)sc2=O)cc1	TDP1 cell noCPT inconclusive, HT1080 IDH1KD tx inconclusive, DT40 TDP1 CPT inconclusive, IL-1B inflam inh inconclusive (no result: ELG1 repair inh)
On1nnc2cc(C(F)(F)F)ccc21	none
O=C(Nc1cccc2ccccc12)c1ccc([N+](=O)[O-])cc1	TDP1 cell noCPT inconclusive
COc1ccc(Cl)cc1NC(=O)Nc1ccc(Br)cn1	TDP1 cell noCPT inconclusive, ELG1 repair inh inconclusive, HT1080 IDH1KD tx 17.8µM, DT40 TDP1 CPT inconclusive, HT1080-NT tox inconclusive
CS/C(=N\S(=O)(=O)c1cccs1)Nc1cccc(Cl)c1C	TDP1 cell noCPT inconclusive, DT40 TDP1 CPT 14.6µM
O=C(NCCC1=CCCCC1)c1ccc(F)c(S(=O)(=O)N2CCOCC2)c1	TDP1 cell noCPT inconclusive, ELG1 repair inh inconclusive
Cc1cccc(N2CCN(C(c3ccccc3)c3nnnn3C(C)(C)C)CC2)c1C (stereo unspecified)	TDP1 cell noCPT 23µM, ELG1 repair inh inconclusive, DT40 TDP1 CPT inconclusive
CCCN1C(=O)SC(CC(=O)Nc2ccc(C)cc2)C1=O (stereo unspecified)	TDP1 cell noCPT inconclusive, DT40 TDP1 CPT 18µM
CN1CCN(CCCNC(=O)c2ccc(/C=C3\Sc4ccccc4N(Cc4ccc(F)cc4)C3=O)cc2)CC1	TDP1 cell noCPT 16.4µM, DT40 TDP1 CPT inconclusive, IL-1B inflam inh -76.5
Cc1cccc(C)c1OCC(O)CN1CCC(CN2C(=O)c3cccc4cccc(c34)C2=O)CC1 (stereo unspecified)	TDP1 cell noCPT 8.2µM, ELG1 repair inh 23.1µM, DT40 TDP1 CPT 11.6µM
O=C(Nc1cc(F)c(Br)cc1F)c1ccc(Cl)cc1	TDP1 cell noCPT inconclusive, ELG1 repair inh inconclusive, DT40 TDP1 CPT inconclusive, HT1080-NT tox inconclusive
Nc1c(Cl)cc(C2=NCCn3c2c2ccc([N+](=O)[O-])cc2[n+]3[O-])cc1Cl	TDP1 cell noCPT 5.8µM, DT40 TDP1 CPT 1.84µM
CNC(=O)CN(CCN(CCN(CC(=O)[O-])CC(=O)NC)CC(=O)[O-])CC(=O)[O-].O.[Gd+3]	none (no result: ELG1 repair inh, HT1080 IDH1KD tx, IL-1B inflam inh, HT1080-NT tox)
